Tests used:
Settings in all cases: Compound Concentration (nM):1000
[1] = system: T1, RSK3(Kin.Dom.1-N-terminal)
T1 construct: gene RPS6KA2

[2] = system: T2, RSK3(Kin.Dom.2-C-terminal)
T2 construct: gene RPS6KA2

[3] = system: T3, RSK4(Kin.Dom.1-N-terminal)
T3 construct: gene RPS6KA6

[4] = system: T4, RSK4(Kin.Dom.2-C-terminal)
T4 construct: gene RPS6KA6

S6K1 = system: T5, S6K1
T5 construct: gene RPS6KB1

SBK1 = system: SBK1
SGK2 = system: SGK2
SGK3 = system: SGK3
SGK = system: T6, SGK
T6 construct: gene SGK1

SIK2 = system: SIK2
SIK = system: T7, SIK
T7 construct: gene SIK1

SLK = system: SLK
SNARK = system: T8, SNARK
T8 construct: gene NUAK2

SNRK = system: SNRK
SRC = system: SRC
SRMS = system: SRMS
SRPK1 = system: SRPK1
SRPK2 = system: SRPK2
SRPK3 = system: SRPK3
STK16 = system: STK16
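Note: KINOMEscan scanMAX binding as percent activity remaining versus control; lower means stronger binding.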

SMILES	Percent Control [1] [%]	Percent Control [2] [%]	Percent Control [3] [%]	Percent Control [4] [%]	Percent Control (S6K1) [%]	Percent Control (SBK1) [%]	Percent Control (SGK2) [%]	Percent Control (SGK3) [%]	Percent Control (SGK) [%]	Percent Control (SIK2) [%]	Percent Control (SIK) [%]	Percent Control (SLK) [%]	Percent Control (SNARK) [%]	Percent Control (SNRK) [%]	Percent Control (SRC) [%]	Percent Control (SRMS) [%]	Percent Control (SRPK1) [%]	Percent Control (SRPK2) [%]	Percent Control (SRPK3) [%]	Percent Control (STK16) [%]
COc1ccc2cc(-c3c(-c4ccncc4)nc(-c4ccc(S(C)(=O)=O)cc4C)n3C)ccc2c1 [SB-633825]	98	100	60	83	66	78	59	73	94	100	96	1.7	82	91	82	85	90	76	83	93
COc1cccc(-n2ncc3c(N/N=C/c4ccncc4)ncnc32)c1 [GW784752X]	100	98	94	100	93	63	83	77	57	75	100	100	100	100	54	99	94	100	99	82
CCc1ccc(Oc2nccc(-c3c(-c4ccc(F)cc4)ncn3C3CCNCC3)n2)cc1 [SB-242719]	92	94	93	79	93	100	100	77	100	66	100	79	87	99	100	91	82	100	88	89
Cl.c1ccc(Cc2nc3ccc(Nc4ncnc5ccccc45)cc3[nH]2)cc1 [GR269666A]	100	100	100	98	100	100	100	81	100	82	100	100	100	100	100	100	100	100	78	100
NS(=O)(=O)c1ccc(N/N=C2\C(=O)Nc3ccc(Cl)cc32)cc1 [GW280670X]	100	100	99	100	98	100	100	77	100	100	100	100	91	100	100	100	97	100	88	84
COc1cc(C=NNc2ncnc3c2cnn3-c2ccccc2)ccc1O [GW513184X]	100	100	90	100	100	100	66	85	50	61	79	79	87	100	59	100	33	100	100	100
CCS(=O)(=O)c1ccc(OC)c(Nc2ncc(-c3cccc(F)c3)o2)c1 [GW621970X]	100	100	100	100	93	100	100	98	100	63	100	100	100	100	19	67	92	97	100	38
O=C1Nc2ccc(C(=O)c3ccco3)cc2C1=Cc1cc(Cl)c(O)c(Cl)c1 [GW406108X]	74	51	53	32	74	100	100	74	83	100	93	100	79	100	100	89	88	100	100	60
COc1ccc(COc2ccc(Cc3cnc(N)nc3N)cc2OC)cc1 [GW632580X]	79	89	98	93	85	100	95	72	100	93	96	93	88	87	88	100	100	95	100	93
COc1cc(C)c(N(C)C(=O)CN(C)C)cc1Nc1nc(Nc2cccc(F)c2C(N)=O)c2cc[nH]c2n1 [GSK2219385]	79	90	75	82	100	100	92	92	92	100	100	100	100	76	100	100	90	100	100	83

— publication PMC7826789 (International Journal of Molecular Sciences, 2021)
